Test results taken from paper PMC5540273 (PLoS ONE, 2017).

Tested on: BRSK2
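Note: kd values determined as follow-up on hits from a single-replicate KINOMEscan panel screen.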

**Q.** How did the Kd turn out when `COc1cccc(NC(=O)Nc2ccc(C)c(-c3ccc(C(=O)Nc4ccncc4)cc3)c2)c1` [GSK1398474] was run?
**A.** > 10 µM

**Q.** For `O=c1cc(N2CCOCC2)nc2n(Cc3ccccc3F)ccn12` [GSK2297428], which Kd is on record?
**A.** > 10 µM

**Q.** Which Kd does the source give for `Cc1ccccc1Cn1ccn2c(=O)cc(N3CCOCC3)nc12` [GSK2269905] here?
**A.** > 10 µM

**Q.** With `c1ccc(-c2ccnc3[nH]ccc23)cc1` [SB-693578] as the molecule, how does the Kd read?
**A.** > 10 µM

**Q.** For `COc1ccc(-c2coc3ccc(-c4nnc(C)o4)cc23)cc1`, which Kd is on record?
**A.** > 10 µM

Tested on: BUB1

**Q.** With `CCCCc1nn2ncccc2c1-c1ccnc(NC2CC2)n1` [GW684374] as the molecule, how does the Kd read?
**A.** 3.3 µM

**Q.** Which Kd does the source give for `COc1cc2ncnc(Nc3cccc(Br)c3)c2cc1OC.Cl` [GI230329] here?
**A.** 0.13 µM

**Q.** For `CSc1ccc(-c2nc3n(c2-c2ccncc2)CCC3)cc1` [SKF-105561], which Kd is on record?
**A.** 0.26 µM

**Q.** For `COc1ccc2cc(-c3nc(-c4ccccc4C(C)C)[nH]c3-c3ccncc3)ccc2c1` [SB-660566], which Kd is on record?
**A.** 0.47 µM

**Q.** Which Kd does the source give for `CS(=O)(=O)Cc1ccc(Nc2nccc(-c3c(-c4cccc(NC(=O)C5CCCCC5)c4)nn4ncccc34)n2)cc1` [GSK350559] here?
**A.** 0.029 µM

**Q.** Which Kd does the source give for `Fc1ccc(-c2nc[nH]c2-c2ccncc2)cc1` [SB-217360] here?
**A.** 0.89 µM

Tested on: CAMK2A

**Q.** How did the Kd turn out when `O=C(Nc1n[nH]c2nc(-c3cccs3)c(Br)cc12)C1CC1` [SB-735297] was run?
**A.** > 10 µM

**Q.** How did the Kd turn out when `CNc1nc(-c2ccc3c(N)n[nH]c3c2)cc(N2C[C@@H](C(=O)Nc3ccccc3)CC[C@H]2C)n1` [GSK2298859] was run?
**A.** > 10 µM

**Q.** Which Kd does the source give for `COC(=O)c1cccc(NC(=O)NC2CCN(c3ccnc(Nc4ccc(OC)cc4)n3)C2)c1` (stereo not shown) [GSK1379746] here?
**A.** > 10 µM

**Q.** How did the Kd turn out when `Cc1ccc(NC(=O)c2ccc(Cl)cc2)cc1-c1ccc(C(=O)Nc2ccncc2)cc1` [GSK1398467] was run?
**A.** > 10 µM

Tested on: CAMK2B

**Q.** Which Kd does the source give for `O=C(Nc1n[nH]c2nc(-c3cccs3)c(Br)cc12)C1CC1` [SB-735297] here?
**A.** > 10 µM

**Q.** `CNc1nc(-c2ccc3c(N)n[nH]c3c2)cc(N2C[C@@H](C(=O)Nc3ccccc3)CC[C@H]2C)n1` [GSK2298859] was tested. Which Kd did it give?
**A.** > 10 µM

**Q.** With `COC(=O)c1cccc(NC(=O)NC2CCN(c3ccnc(Nc4ccc(OC)cc4)n3)C2)c1` (stereo not shown) [GSK1379746] as the molecule, how does the Kd read?
**A.** > 10 µM

**Q.** With `Cc1ccc(NC(=O)c2ccc(Cl)cc2)cc1-c1ccc(C(=O)Nc2ccncc2)cc1` [GSK1398467] as the molecule, how does the Kd read?
**A.** > 10 µM
